Laboratory results: the supplement of paper PMC12350171
Structures can show the parent of a compound that is named as a salt. Values without a mark were called inactive.

Assays:
Settings in all cases: 20 µM
[1] = test system: Salmonella enterica typhimurium; assay: growth AUC normalised to DMSO control (fraction of control); higher = less growth inhibition, active = hit call of the paper
Method in brief: (§1)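 For the AUC endpoint, growth curves were integrated by the trapezoidal rule up to the exponential-to-stationary transition and normalised to DMSO controls on the same plate. The curves came from OD578 readings taken hourly for 24 h, in three biological replicates. Pathogens had been passaged anaerobically twice and inoculated at an OD578 of 0.01 into pre-reduced mGAM plates carrying 20 μM compound and 1% DMSO, sealed with breathable membranes. Medium for Haemophilus parainfluenzae also contained hemin and NAD.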

Shigella flexneri = assay: as above
Method in brief: as §1

Vibrio cholerae = assay: as above
Method in brief: as §1

[2] = test system: Yersinia pseudotuberculosis; assay: as above
Method in brief: as §1

P. vulgatus RND KO = assay: growth AUC normalised to DMSO control (median) (fraction of control); higher = less growth inhibition, active = hit call of the paper
Method in brief: (§2)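 Area under the growth curve, calculated by the trapezoidal rule up to entry into stationary phase, was normalised to vehicle wells on the same plate. Strains had been passaged twice overnight without oxygen and then grown in mGAM in 96-well plates from OD578 0.01, each with an approved-drug library compound at 20 μM in 1% DMSO. OD578 was read hourly over 24 h in an anaerobic incubator, and the median of three biological replicates is given.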

P. vulgatus WT = assay: as above
Method in brief: as §2

[3] = test system: S. enterica typhimurium WT; assay: as above
Method in brief: as §2

[4] = test system: S. enterica typhimurium tolC KO; assay: as above
Method in brief: as §2
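Wherever growth AUC normalised to DMSO control (median) is given: active when median AUC fell below 0.1.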

Row | SMILES | growth AUC normalised to DMSO control [1] | growth AUC normalised to DMSO control (Shigella flexneri) | growth AUC normalised to DMSO control (Vibrio cholerae) | growth AUC normalised to DMSO control [2] | growth AUC normalised to DMSO control (P. vulgatus RND KO) | growth AUC normalised to DMSO control (P. vulgatus WT) | growth AUC normalised to DMSO control [3] | growth AUC normalised to DMSO control [4]
1 | CC(C)(S)C(N)C(=O)O (racemic) [D,L-Penicillamine] | 0.993 | 0.991 | 0.996 | 0.992 | 1.01 | 1.01 | 1.01 | 1
2 | CC/C(=C(/CC)c1ccc(O)cc1)c1ccc(O)cc1 [Diethylstilbestrol] | 1 | 0.983 | 0.93 | 0.973 | 0.744 | 0.827 | 1 | 0.827
3 | COC(=O)C1=C(C)NC(C)=C(C(=O)OC)C1c1ccccc1[N+](=O)[O-] [Nifedipine] | 1 | 0.997 | 0.971 | 1 | 0.987 | 0.996 | 1.01 | 0.994
4 | C#C[C@]1(O)CC[C@H]2[C@@H]3CCc4cc(OC)ccc4[C@H]3CC[C@@]21C [Mestranol] | 0.987 | 1.01 | 1.01 | 1.01 | 0.968 | 0.96 | 0.999 | 0.988
5 | Nc1nc(N)c2nc(-c3ccccc3)c(N)nc2n1 [Triamterene] | 0.942 | 1.06 | 0.99 | 0.95 | 0.973 | 0.971 | 0.954 | 0.939
6 | O=C(O)CCC(=O)c1ccc(-c2ccccc2)cc1 [Fenbufen] | 0.999 | 0.99 | 0.87 | 0.986 | 1.01 | 0.994 | 1 | 0.993
7 | N=c1nc(N2CCCCC2)cc(N)n1O [Minoxidil] | 1 | 1.03 | 1.01 | 0.974 | 0.992 | 1.01 | 0.981 | 1.01
8 | Nc1nc(=O)[nH]cc1F [Flucytosine] | 0.983 | 0.968 | 0.961 | 1.01 | 0.996 | 0.991 | 1 | 0.965
9 | O=C(NC(Cc1cc(=O)[nH]c2ccccc12)C(=O)O)c1ccc(Cl)cc1 (stereo not given) [Rebamipide] | 1 | 1.03 | 1.03 | 0.997 | 1.06 | 1.09 | 0.99 | 0.998
10 | CC(=O)NCCCS(=O)(=O)O [Acamprosate calcium] | 1 | 1.02 | 1 | 0.99 | 1.02 | 1.03 | 1 | 0.996
11 | COc1ccccc1N1CCN(CCCCNC(=O)c2ccc3ccccc3c2)CC1 | 1.01 | 1.03 | 0.0446 (active) | 0.978 | 1.02 | 1.08 | 0.985 | 0.753
12 | C[C@]12C=CC(=O)C=C1CC[C@@H]1[C@@H]2[C@@H](O)C[C@@]2(C)[C@H]1CC[C@]2(O)C(=O)CO [Prednisolone] | 0.982 | 0.96 | 0.971 | 0.994 | 0.976 | 0.995 | 0.995 | 0.998
13 | CC(C)[C@H](N)C(=O)OCCOCn1cnc2c(=O)nc(N)[nH]c21 [Valacyclovir hydrochloride] | 0.993 | 1.03 | 0.995 | 1.01 | 0.999 | 1.02 | 1 | 1.02
14 | O=C1c2ccccc2S(=O)(=O)N1CCCCN1CCN(c2ncccn2)CC1 [Ipsapirone] | 0.991 | 0.99 | 0.957 | 0.998 | 1 | 1.01 | 0.989 | 1.01
15 | CC(C[N+](C)(C)C)OC(N)=O (stereo not given) [Bethanechol chloride] | 1 | 1.01 | 1.02 | 0.986 | 0.982 | 0.997 | 1 | 0.993
16 | CC1=C(CC(=O)O)c2cc(F)ccc2/C1=C\c1ccc([S+](C)[O-])cc1 (stereo not given) [Sulindac] | 0.976 | 0.994 | 1.01 | 1.03 | 0.996 | 0.968 | 1 | 0.984
17 | CCC[C@@H]1C[C@@H](C(=O)N[C@@H]([C@H]2O[C@H](SC)[C@H](O)[C@@H](O)[C@H]2O)[C@@H](C)O)N(C)C1 [Lincomycin hydrochloride] | 0.904 (active) | 0.956 | 0.956 | 0.994 | 0.0196 (active) | 0.0159 (active) | 0.956 | 0.866
18 | Nc1ccc(S(=O)(=O)Nc2ncccn2)cc1 [Sulfadiazine] | 0.989 | 0.974 | 1 | 0.987 | 0.996 | 0.995 | 0.986 | 1
19 | CC(C)CC(=O)N[C@H](C(=O)N[C@H](C(=O)N[C@@H](CC(C)C)[C@@H](O)CC(=O)N[C@@H](C)C(=O)N[C@@H](CC(C)C)[C@@H](O)CC(=O)O)C(C)C)C(C)C [Pepstatin A] | 1.01 | 1.03 | 1.04 | 1 | 1.02 | 1.05 | 1.01 | 0.988
20 | CN1Cc2c(N)cccc2C(c2ccccc2)C1 (stereo not given) [Nomifensine maleate] | 0.977 | 1.01 | 0.961 | 0.94 | 1 | 0.987 | 0.997 | 1
21 | Cn1c(=O)c2c(ncn2CCO)n(C)c1=O [Etofylline] | 0.998 | 0.993 | 1.01 | 1.01 | 0.998 | 1.02 | 0.999 | 0.993
22 | C=C1c2c(Cl)ccc(O)c2C(O)=C2C(=O)[C@]3(O)C(O)=C(C(N)=O)C(=O)[C@@H](N(C)C)[C@@H]3[C@@H](O)[C@H]12.O=C(O)c1cc(S(=O)(=O)O)ccc1O [Meclocycline sulfosalicylate] | 0.00503 (active) | 0.015 (active) | 0.0396 (active) | 0.0398 (active) | 0.0142 (active) | 0.022 (active) | 0.0103 (active) | 0.00967 (active)
23 | O=C(O)/C=C/c1ccc(Cn2ccnc2)cc1 [Ozagrel hydrochloride] | 1.02 | 1.02 | 0.995 | 1.01 | 1.02 | 1.05 | 1 | 1
24 | CC(=O)/N=c1/sc(S(N)(=O)=O)nn1C [Methazolamide] | 0.99 | 1.04 | 1.05 | 0.979 | 1.07 | 1.06 | 1.01 | 1.02
25 | C#C[C@]1(O)CC[C@H]2[C@@H]3[C@H](C)CC4=C(CCC(=O)C4)[C@H]3CC[C@@]21C [Tibolone] | 0.999 | 0.971 | 0.974 | 1 | 0.963 | 0.994 | 1 | 0.986
26 | CN1CCCN(C(c2ccccc2)c2ccc(Cl)cc2)CC1 (stereo not given) [Homochlorcyclizine dihydrochloride] | 0.971 | 0.938 | 0.861 | 0.965 | 0.972 | 0.984 | 1 | 0.956
27 | Cc1cccc(C)c1OCC(C)N (stereo not given) [Mexiletine hydrochloride] | 1.01 | 1.05 | 1.05 | 1.01 | 1.03 | 1.05 | 1 | 0.999
28 | Cc1cccc(C)c1NC(=O)C1CCCCN1C (stereo not given) [Mepivacaine hydrochloride] | 1.01 | 1.06 | 1.07 | 1.02 | 1.06 | 1.05 | 0.99 | 0.996
29 | Cc1cc(NS(=O)(=O)c2ccc(N)cc2)no1 [Sulfamethoxazole] | 0.983 | 0.984 | 0.993 | 0.991 | 0.951 | 0.979 | 0.967 | 0.959
30 | CC(CNC1CCCCC1)OC(=O)c1ccccc1 (stereo not given) [Hexylcaine hydrochloride] | 0.993 | 0.97 | 0.996 | 0.986 | 1 | 1.01 | 0.995 | 0.992
